In PubChem BioAssay (NCI):
About 83,000 compounds went through this panel and 20% of them were active in at least one assay; those are over-represented in the sample as a whole.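 A percent growth of 40 corresponds to 60% growth inhibition; 0 means no net growth; -100 means all cells died. Active threshold: below 10.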 Values without a mark were called inactive. Calls of active or inactive are those of the source.

The molecules below were run on NCI-H460 lung (assay: NCI-60 one-dose screen, 48 h (100 = growth as untreated, 0 = no growth, -100 = all killed)). Settings: 10 µM unless noted.

Going from `Cc1ccc(-c2onc3c(=O)[nH]nc(-c4ccccc4)c23)cc1` to `O=C(N/N=C/c1c[nH]c2ccccc12)c1cc(-c2ccccc2)on1`, the growth rises from 19.1% to 98.1%.

Going from `O=C1CSC(=S)N1CCc1ccc(O)cc1` to `CSc1nc(-c2cccc(NC(=O)CCl)c2)c(C#N)c(=O)n1C`, the growth falls from 99% to 93.3%.

Compared with `CNC(=O)c1cc(Oc2ccc(NC(=O)Nc3ccc(Cl)c(OC(F)(F)F)c3)c(F)c2)ccn1`, `Cc1nn(-c2ccc(F)cc2)c2ncnc(Oc3ccc(NC(=O)Nc4ccc(Cl)c(C(F)(F)F)c4)cc3)c12` is higher in growth: 37.4% for the first, 101% for the second.

First: N#C/C(=C\c1ccc(-c2ccc(Cl)c(Cl)c2)o1)c1nc(-c2ccco2)cs1
Second: COc1ccc(-c2cc(NC(=O)Nc3ccc4ncsc4c3)no2)cc1
The growth of the first is lower: 87.7% for the first, 99.9% for the second.

First: O=S(=O)(Nc1ccc(OC(F)F)cc1)c1ccc(-c2cnc(C3CC3)o2)cc1
Second: O=S(=O)(Nc1ccc(Br)c(Cl)c1)c1ccc(-c2cnc(C3CC3)o2)cc1
The growth of the first is higher: 79.1% for the first, 11.9% for the second.

First: CON1C(=O)CC[C@]2(C)[C@H]3CC[C@@H]4C([C@@]5(C)CCC(=O)O5)CC[C@@]4(C)[C@]3(C)CC[C@H]2C1(C)C (some centres undefined)
Second: CC(C)C1=C[C@@]23CC[C@@H]4[C@](C)(CCC[C@@]4(C)C(=O)N4CCCNCC4)[C@H]2C[C@@H]1[C@H]1C(=O)CCC(=O)[C@H]13
The growth of the first is lower: 103% for the first, 104% for the second.

First: Cn1cc(C(=O)c2nc(-c3c[nH]c4ccc(Br)cc34)no2)c2cc(F)ccc21
Second: O=C1Nc2ccc(Br)cc2C12Oc1ccccc1C1CC(c3ccc(F)cc3)=NN12 (centres undefined)
The growth of the first is lower: 97% for the first, 98.5% for the second.

Compared with `Cc1ccc(NC(=O)/C=C/c2ccccc2)c(C(N)=O)c1`, `NC(=O)c1cc(Br)ccc1NC(=O)/C=C/c1ccccc1` is higher in growth: 10.5% for the first, 17.1% for the second.

Compared with `O=C1c2ccccc2C(=O)c2c1ccc1[nH]c(-c3cccs3)nc21`, `c1ccc(Cn2cc(-c3nc4ccccc4s3)c3cccnc32)cc1` is higher in growth: 73.7% for the first, 102% for the second.

Compared with `CN1CCN(Cc2ccc(NC(=O)c3cncc(C#Cc4cncn5ccnc45)c3)cc2C(F)(F)F)CC1`, `C=CC(=O)Nc1cccc(-c2nc(SC)nc(NCCN3CCOCC3)c2C#N)c1` is higher in growth: 64.3% for the first, 101% for the second.

First: CC(C)(C)c1cc(/C=N\NC(=O)/C=C/C=C/c2ccc3c(c2)OCO3)c(O)c(C(C)(C)C)c1
Second: CC(=O)O[C@H]1[C@@H]2OC(=O)C(CSc3ccccc3)[C@@H]2C[C@H]2O[C@]2(C)CC/C=C(\C)CCC[C@@H]1C (some centres undefined)
The growth of the first is lower: 39.6% for the first, 42.3% for the second.

Going from `O=C(O)COc1ccc(Cl)cc1C1CCCCC1` to `Cc1[nH]c(-c2cc(N)ccc2Cl)c2c1C(=O)CCCC2`, the growth falls from 96.3% to 57.3%.

Compared with `CCCCN(CCCC)CCCn1c(-c2ccccc2)ccc1-c1ccccc1`, `CCCn1c(=O)[nH]c(N)c([C@H]2c3ccccc3Oc3[nH]c(=O)n(CCC)c(=O)c32)c1=O` is higher in growth: 67.7% for the first, 111% for the second.

Compared with `Cc1c(/C=C/[N+](=O)[O-])ccc2c1[nH]c1ccccc12`, `CC1=CC(=NN=c2cc(C)n([O-])c(C)c2)C=C(C)[N+]1=O` is higher in growth: 95.4% for the first, 102% for the second.

Going from `C#CC(F)(F)[C@]1(O)CC[C@H]2[C@@H]3CCC4=CC(=O)CCC4=C3[C@@H](c3ccc(C(C)=O)cc3)C[C@@]21C` to `COc1cc2c(cc1-c1c(C)noc1C)ncc1nc(C3CCOCC3)n([C@@H](C)COC(F)F)c12`, the growth falls from 97.4% to 61%.

`O=C1Nc2cc(-c3ccc(O)cc3)ccc2/C1=C/c1ccc[nH]1` was tested, and the growth was 2.66% (active).
With `COc1ccc(-n2nc(C)c3c(Nc4ccc(NC(=O)Nc5cccc(C(F)(F)F)c5)cc4)ncnc32)cc1` the growth was 1.6% (active).
With `COc1ccc(/C=C\c2cc(OC)c(OC)c(OC)c2)cc1OC(=O)c1cccc(Cn2cc(CCOC(=O)[C@H](N)Cc3cn(C)c4ccccc34)nn2)c1` the growth was 1.11% (active).
With `C=C1c2nc3ccccc3n2C=C(c2cccc(Cl)c2)N1Cc1ccc(OC)cc1` the growth was 4.58% (active).
In the case of `CC(=O)O[C@H]1CC[C@]2(C)[C@H]3CC=C4[C@@H]5CC(C)(C)CC[C@]5(C(=O)NCCNCCNCCN)CC[C@@]4(C)[C@]3(C)CC[C@H]2C1(C)C`, the growth is reported as -56.3% (active).
In the case of `CCN(CC)c1ccc(-c2cc(-c3cc(OC)c(OC)c(OC)c3)nc(N3CCOCC3)c2C#N)cc1`, the growth is reported as -1.44% (active).
In the case of `Cc1ccc2oc(=O)cc(C3c4ccc([nH]4)C(c4cc(=O)oc5ccc(C)cc45)c4ccc([nH]4)C(c4cc(=O)oc5ccc(C)cc45)c4ccc([nH]4)C(c4cc(=O)oc5ccc(C)cc45)c4ccc3[nH]4)c2c1` (centres undefined), the growth is reported as -66.4% (active).

`C#CCOc1ccc2ncnc(N3CCC(NC(=O)CCl)CC3)c2c1` showed a growth of 81.5% [8.25 µM].

`CCCc1cc(=O)n2c(C(=O)Nc3ccc(F)cc3)c(C(=O)Nc3ccc(F)cc3)sc2n1` was tested, and the growth was 52% [30 µM].
